# Source: PubChem BioAssay (EPA / NIEHS)
# Activity calls are given as the source filed them. Rule for the calls: active = hit-call score of the fitted dose curve at least 0.9, where 1 is the maximum; inactive = score below 0.9.
# What was measured:
# [1] = ATG_CRE_CIS: Attagene CIS-FACTORIAL HepG2 Assay for human cAMP Responsive Element (CRE) binding protein 3 (AID 2282926); conditions: HepG2 CRE cis-reporter, Attagene multiplexed mRNA; actives raise or lower the signal
# Outline: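 We dosed HepG2 cells bearing multiple cis-promoter reporter units for 24 h and measured reporter mRNA by RT-PCR with capillary electrophoresis detection. Bidirectional concentration-response fitting used DMSO as negative control.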
# [2] = molecular target: CCAAT/enhancer-binding protein beta (Homo sapiens) (UniProt P17676); experiment: ATG_C_EBP_CIS: Attagene CIS-FACTORIAL HepG2 Assay for human CCAAT/Enhancer Binding Protein (C/EBP) beta (AID 2282927); conditions: HepG2 Attagene cis-factorial transcription factor reporter; actives raise or lower the signal
# Outline: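 RT-PCR/capillary electrophoresis fluorescence of reporter mRNA, 24 h post-dose, in HepG2 cells carrying transfected cis-promoter reporter units. Bidirectional curve fitting against DMSO baseline captures gain or loss of signal.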
# [3] = ATG_CMV_CIS: Attagene CIS-FACTORIAL HepG2 Assay for human CMV (Internal Marker) (AID 2282928); conditions: HepG2 CMV promoter reporter, transcription factor profiling; actives raise or lower the signal;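 note: endpoint acts as a background internal control marker rather than a target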
# Outline: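 Endogenous transcription factor activity read in HepG2 via transfected cis-promoter reporter units. After 24 h dosing, reporter mRNA measured by RT-PCR/capillary electrophoresis; gain or loss of signal fit relative to DMSO.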
# [4] = ATG_DR4_LXR_CIS: Attagene CIS-FACTORIAL HepG2 Assay for human Liver X Receptor (LXR), DR4 submotif (AID 2282929); conditions: HepG2 Attagene DR4 cis-reporter, mRNA transcription; actives raise or lower the signal
# Outline: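 HepG2 cells transiently transfected with cis-promoter-driven multiplexed reporter units (DR4 element) were dosed for 24 h. Reporter mRNA was quantified by RT-PCR, fluorescent primer extension, HpaI digestion and capillary electrophoresis; bidirectional fitting versus DMSO baseline.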
# [5] = molecular target: Aryl hydrocarbon receptor (Homo sapiens) (UniProt P35869); experiment: ATG_Ahr_CIS: Attagene CIS-FACTORIAL HepG2 Assay for human Aryl Hydrocarbon Receptor (Ahr) (AID 2282930); conditions: HepG2 AhR cis-factorial reporter transcription; actives raise or lower the signal
# Outline: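 HepG2 cells transiently transfected with cis-element-driven multiplexed reporter transcription units; endogenous transcription factor activity measured as reporter mRNA 24 h after dosing. RT-PCR, 6-FAM labelling, HpaI digestion, capillary electrophoresis; bidirectional fitting versus DMSO baseline.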
# [6] = ATG_AP_1_CIS: Attagene CIS-FACTORIAL HepG2 Assay for human Activator Protein 1 (AP-1) (AID 2282931); conditions: HepG2 Attagene cis-factorial AP-1 reporter mRNA; actives raise or lower the signal
# Outline: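 HepG2 cells transiently transfected with cis-element-driven multiplex reporter units; 24 h compound exposure. Reporter mRNA quantified by RT-PCR, FAM-labelled fragments resolved by capillary electrophoresis; bidirectional fit versus DMSO baseline.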
# [7] = ATG_AP_2_CIS: Attagene CIS-FACTORIAL HepG2 Assay for human Activator Protein 2 (AP-2) (AID 2282932); conditions: HepG2 AP-2 cis-reporter, Attagene transcription factor profiling; actives raise or lower the signal
# Outline: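 HepG2 cells were transiently transfected with multiple cis-promoter reporter transcription units and dosed for 24 h. Reporter mRNA was measured by RT-PCR with capillary electrophoresis fluorescence; bidirectional fits relative to DMSO baseline.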
# [8] = ATG_BRE_CIS: Attagene CIS-FACTORIAL HepG2 Assay for human Bone Morphogenetic Protein (BMP) Response Element (BRE) (AID 2282933); conditions: HepG2 BMP response element reporter, Attagene transcription factor profiling; actives raise or lower the signal
# Outline: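 Endogenous transcription factor activity at a BMP response element was monitored in transfected HepG2 cells 24 h after dosing. Fluorescent RT-PCR products were resolved by capillary electrophoresis, and activity was fitted in both directions versus DMSO.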
# [9] = molecular target: Retinoic acid receptor alpha (Homo sapiens) (UniProt P10276); experiment: ATG_DR5_RAR_CIS: Attagene CIS-FACTORIAL HepG2 Assay for human Retinoic Acid Receptor Alpha (RARE), DR5 submotif (AID 2282934); conditions: HepG2 Attagene cis-factorial RARE DR5 reporter, mRNA; actives raise or lower the signal
# Outline: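 HepG2 cells transiently transfected with multiplexed reporter units under cis (DR5 RARE) promoters, so endogenous transcription factor activity is measured. After 24 h compound exposure, reporter mRNA is quantified by RT-PCR with fluorescent labelling and capillary electrophoresis; bidirectional fitting versus DMSO.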
# [10] = ATG_E_Box_CIS: Attagene CIS-FACTORIAL HepG2 Assay for human Enhancer Box (E-box) (AID 2282936); conditions: HepG2 E-box cis-reporter transcription, actives raise or lower the signal
# Outline: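 HepG2 cells transiently transfected with multiplexed cis-element reporter units sensing endogenous transcription factor activity; 24 h compound exposure. Reporter mRNA measured by RT-PCR, 6-FAM primer extension, HpaI digestion and capillary electrophoresis; bidirectional fit versus DMSO.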
# [11] = ATG_M_61_CIS: Attagene CIS-FACTORIAL HepG2 Assay for M61 Transcription Factor (Internal Marker) (AID 2282937); conditions: HepG2 Attagene CIS-FACTORIAL M61 internal marker reporter; actives raise or lower the signal
# Outline: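 HepG2 cells transiently transfected with cis-element-driven multiple reporter transcription units, dosed for 24 h. Reporter mRNA measured by RT-PCR, 6-FAM primer-extension labelling, HpaI digestion and capillary electrophoresis; bidirectional fit versus DMSO baseline.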
# [12] = ATG_EGR_CIS: Attagene CIS-FACTORIAL HepG2 Assay for human Early Growth Response 1 (EGR1) (AID 2282938); conditions: HepG2 Attagene CIS-FACTORIAL EGR reporter mRNA; actives raise or lower the signal
# Outline: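 HepG2 cells transiently transfected with cis-promoter-driven multiplexed reporter transcription units; reporter mRNA measured 24 h after compound dosing by RT-PCR, 6-FAM primer extension, HpaI digestion and capillary electrophoresis. Bidirectional fit versus DMSO baseline.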
# [13] = ATG_M_19_CIS: Attagene CIS-FACTORIAL HepG2 Assay for M19 Transcription Factor (Internal Marker) (AID 2282939); conditions: HepG2 Attagene CIS-FACTORIAL M19 internal marker reporter; actives raise or lower the signal
# Outline: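 Background-control endpoint from a multiplexed HepG2 reporter panel. Cells carrying cis-regulated reporter constructs are treated 24 h, then reporter transcripts are amplified, fluorescently labelled and sized by capillary electrophoresis. DMSO defines baseline.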
# [14] = ATG_Ets_CIS: Attagene CIS-FACTORIAL HepG2 Assay for human Erythroblast Transformation Specific (ETS) (AID 2282941); conditions: HepG2 ETS cis-reporter transcription, actives raise or lower the signal
# Outline: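 Steps: transfect HepG2 with multiple reporter units; treat compound 24 h; isolate RNA, DNase-treat, reverse-transcribe; PCR-amplify, label with 6-FAM, digest with HpaI; separate by capillary electrophoresis. Activity fitted both directions versus DMSO.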
# [15] = molecular target: Hepatocyte nuclear factor 3-beta (Homo sapiens) (UniProt Q9Y261); experiment: ATG_FoxA2_CIS: Attagene CIS-FACTORIAL HepG2 Assay for human Forkhead box A2 (FOXA2) (AID 2282942); conditions: HepG2 cis-reporter transcription factor activity, 24 h; actives raise or lower the signal
# Outline: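 HepG2 cells transiently transfected with multiple cis-regulated reporter transcription units, dosed for 24 h. Reporter mRNA measured by RT-PCR, 6-FAM labelling, HpaI digestion and capillary electrophoresis; bidirectional fitting against DMSO baseline.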
# [16] = ATG_FoxO_CIS: Attagene CIS-FACTORIAL HepG2 Assay for human Forkhead box O (FoxO) (AID 2282943); conditions: HepG2 Attagene cis-reporter, FoxO element, mRNA; actives raise or lower the signal
# Outline: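 HepG2 cells transiently transfected with cis-promoter-driven multiple reporter transcription units; 24 h after chemical dosing, reporter mRNA quantified by RT-PCR, fluorescent primer extension, HpaI digestion and capillary electrophoresis. Bidirectional fitting versus DMSO baseline.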
# [17] = ATG_GATA_CIS: Attagene CIS-FACTORIAL HepG2 Assay for human GATA Binding Protein (AID 2282944); conditions: HepG2 GATA cis-element reporter, Attagene multiplex mRNA; actives raise or lower the signal
# Outline: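 Endogenous transcription factor activity was captured through cis-promoter-driven reporters in transfected HepG2 cells. After 24 h exposure, reporter transcripts were quantified by RT-PCR with fluorescent capillary electrophoresis, and responses fitted both directions against DMSO.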
# [18] = ATG_GLI_CIS: Attagene CIS-FACTORIAL HepG2 Assay for human Zinc Finger Protein GLI1 (AID 2282945); conditions: HepG2, Attagene cis-factorial reporter mRNA, GLI element; actives raise or lower the signal
# Outline: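 HepG2 cells transiently transfected with cis-promoter multiplexed reporter units report endogenous transcription factor activity. After 24 h chemical exposure, reporter mRNA was quantified by RT-PCR, 6-FAM labelling, HpaI digestion and capillary electrophoresis, with bidirectional fitting against DMSO.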
# [19] = molecular target: Transcription factor E2F1 (Homo sapiens) (UniProt Q01094); experiment: ATG_E2F_CIS: Attagene CIS-FACTORIAL HepG2 Assay for human E2F Transcription Factor 1 (AID 2282935); conditions: HepG2 Attagene cis-reporter, E2F reporter RNA transcripts; actives raise or lower the signal
# Outline: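 HepG2 cells transiently transfected with multiplexed cis-element reporter units, dosed for 24 h. Reporter mRNA measured by RT-PCR, 6-FAM primer-extension labeling, HpaI digestion and capillary electrophoresis; bidirectional fit versus DMSO baseline.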
# Chain of CCAAT/enhancer-binding protein beta (Homo sapiens) (P17676 whole entry, looked up): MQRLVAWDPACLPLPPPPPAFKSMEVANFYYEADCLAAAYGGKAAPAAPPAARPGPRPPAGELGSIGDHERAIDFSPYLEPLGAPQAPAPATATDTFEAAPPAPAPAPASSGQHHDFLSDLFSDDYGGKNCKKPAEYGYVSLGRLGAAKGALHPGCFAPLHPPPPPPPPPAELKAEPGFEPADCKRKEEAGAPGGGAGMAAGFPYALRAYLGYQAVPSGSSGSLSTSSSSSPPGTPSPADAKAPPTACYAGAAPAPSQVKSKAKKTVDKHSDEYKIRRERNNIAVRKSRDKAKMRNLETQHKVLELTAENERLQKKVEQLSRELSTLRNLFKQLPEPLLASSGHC
# Chain of Hepatocyte nuclear factor 3-beta (Homo sapiens) (Q9Y261 whole entry, looked up): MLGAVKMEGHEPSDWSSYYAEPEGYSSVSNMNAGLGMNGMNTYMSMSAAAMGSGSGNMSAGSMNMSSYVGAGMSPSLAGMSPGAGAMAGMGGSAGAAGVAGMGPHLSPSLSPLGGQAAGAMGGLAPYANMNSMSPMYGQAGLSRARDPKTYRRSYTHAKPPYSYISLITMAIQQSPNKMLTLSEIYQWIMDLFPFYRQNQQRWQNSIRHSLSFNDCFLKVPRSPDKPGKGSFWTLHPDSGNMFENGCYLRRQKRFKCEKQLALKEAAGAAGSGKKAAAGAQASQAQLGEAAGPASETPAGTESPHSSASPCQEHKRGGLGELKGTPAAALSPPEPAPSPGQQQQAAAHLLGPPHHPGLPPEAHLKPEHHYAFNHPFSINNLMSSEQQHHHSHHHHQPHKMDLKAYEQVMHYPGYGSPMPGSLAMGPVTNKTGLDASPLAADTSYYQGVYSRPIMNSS
# Chain of Aryl hydrocarbon receptor (Homo sapiens) (P35869 whole entry, looked up): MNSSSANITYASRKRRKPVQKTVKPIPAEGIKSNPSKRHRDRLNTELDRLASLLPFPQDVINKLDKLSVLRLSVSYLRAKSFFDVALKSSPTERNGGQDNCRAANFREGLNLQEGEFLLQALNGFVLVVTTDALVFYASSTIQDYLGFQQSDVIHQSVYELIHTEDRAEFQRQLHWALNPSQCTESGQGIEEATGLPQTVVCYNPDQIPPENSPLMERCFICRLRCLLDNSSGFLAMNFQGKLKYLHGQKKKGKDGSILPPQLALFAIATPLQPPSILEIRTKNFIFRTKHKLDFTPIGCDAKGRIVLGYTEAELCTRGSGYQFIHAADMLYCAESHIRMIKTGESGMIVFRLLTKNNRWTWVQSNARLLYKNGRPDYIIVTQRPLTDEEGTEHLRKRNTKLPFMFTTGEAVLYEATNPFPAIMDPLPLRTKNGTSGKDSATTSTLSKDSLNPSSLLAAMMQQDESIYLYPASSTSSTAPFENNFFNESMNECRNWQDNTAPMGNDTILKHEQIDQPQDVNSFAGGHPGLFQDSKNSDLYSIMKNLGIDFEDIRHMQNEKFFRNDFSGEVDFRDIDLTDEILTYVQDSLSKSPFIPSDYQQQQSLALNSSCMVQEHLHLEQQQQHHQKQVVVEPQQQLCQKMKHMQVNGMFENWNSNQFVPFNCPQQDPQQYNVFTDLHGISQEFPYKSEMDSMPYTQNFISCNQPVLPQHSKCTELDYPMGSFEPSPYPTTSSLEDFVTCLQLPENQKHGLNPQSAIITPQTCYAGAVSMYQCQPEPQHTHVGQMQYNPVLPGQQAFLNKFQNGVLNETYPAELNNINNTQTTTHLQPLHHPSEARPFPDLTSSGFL
# Chain of Retinoic acid receptor alpha (Homo sapiens) (P10276 whole entry, looked up): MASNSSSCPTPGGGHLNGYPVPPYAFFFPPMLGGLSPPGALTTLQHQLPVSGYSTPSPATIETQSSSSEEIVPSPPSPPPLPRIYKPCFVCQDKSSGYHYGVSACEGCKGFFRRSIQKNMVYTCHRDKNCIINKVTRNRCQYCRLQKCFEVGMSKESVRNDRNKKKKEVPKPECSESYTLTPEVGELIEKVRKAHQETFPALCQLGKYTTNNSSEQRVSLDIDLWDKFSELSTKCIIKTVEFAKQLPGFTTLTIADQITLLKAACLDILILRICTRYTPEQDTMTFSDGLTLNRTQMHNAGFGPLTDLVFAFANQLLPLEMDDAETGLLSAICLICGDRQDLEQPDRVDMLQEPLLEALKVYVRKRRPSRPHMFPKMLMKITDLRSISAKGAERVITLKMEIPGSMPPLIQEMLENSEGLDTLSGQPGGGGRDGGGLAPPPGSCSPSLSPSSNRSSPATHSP
# Chain of Transcription factor E2F1 (Homo sapiens) (Q01094 whole entry, looked up): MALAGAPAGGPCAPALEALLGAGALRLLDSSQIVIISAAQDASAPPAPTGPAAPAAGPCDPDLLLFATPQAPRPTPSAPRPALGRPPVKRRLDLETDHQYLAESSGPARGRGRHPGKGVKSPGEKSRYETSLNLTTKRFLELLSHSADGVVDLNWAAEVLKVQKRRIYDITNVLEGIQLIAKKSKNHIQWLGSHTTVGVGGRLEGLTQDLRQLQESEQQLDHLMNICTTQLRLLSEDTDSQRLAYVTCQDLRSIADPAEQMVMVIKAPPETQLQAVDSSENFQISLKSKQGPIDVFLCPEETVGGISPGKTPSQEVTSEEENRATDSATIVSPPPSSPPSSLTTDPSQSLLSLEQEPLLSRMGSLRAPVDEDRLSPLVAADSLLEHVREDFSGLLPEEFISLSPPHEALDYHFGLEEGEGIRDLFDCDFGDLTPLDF
structure (smiles),measurement,setting,value
CC/C=C\CC/C=C/CO,outcome,[1],inactive
same,outcome,[2],inactive
same,outcome,[3],inactive
same,outcome,[4],inactive
same,outcome,[5],inactive
same,outcome,[6],inactive
same,outcome,[7],inactive
same,outcome,[8],inactive
same,outcome,[9],inactive
same,outcome,[10],inactive
same,outcome,[11],inactive
same,outcome,[12],inactive
same,outcome,[13],inactive
same,outcome,[14],inactive
same,outcome,[15],inactive
same,outcome,[16],inactive
same,outcome,[17],inactive
same,outcome,[18],inactive
CC1(C)CCC[C@]2(C)[C@H]3CCO[C@]3(C)CC[C@@H]12,outcome,[1],inactive
same,outcome,[2],inactive
same,outcome,[3],inactive
same,outcome,[4],inactive
same,outcome,[5],inactive
same,AC50,[6],151 µM (active)
same,outcome,[7],inactive
same,outcome,[8],inactive
same,outcome,[9],inactive
same,AC50,[10],58.3 µM (active)
same,outcome,[11],inactive
same,outcome,[12],inactive
same,outcome,[13],inactive
same,outcome,[14],inactive
same,outcome,[16],inactive
same,outcome,[17],inactive
same,outcome,[18],inactive
CCCCCCCCCCCC(=O)OC[C@@H](O)[C@H]1OC[C@H](O)[C@H]1O,outcome,[1],inactive
same,outcome,[2],inactive
same,outcome,[3],inactive
same,outcome,[4],inactive
same,outcome,[5],inactive
same,outcome,[6],inactive
same,outcome,[7],inactive
same,outcome,[8],inactive
same,outcome,[9],inactive
same,outcome,[19],inactive
same,outcome,[10],inactive
same,outcome,[11],inactive
same,outcome,[12],inactive
same,outcome,[13],inactive
same,outcome,[15],inactive
same,outcome,[16],inactive
same,outcome,[17],inactive
same,outcome,[18],inactive
C=C(C)C(=O)OCC(CC)(COC(=O)C(=C)C)COC(=O)C(=C)C,outcome,[1],inactive
same,outcome,[2],inactive
same,outcome,[3],inactive
same,outcome,[4],inactive
same,outcome,[5],inactive
same,outcome,[6],inactive
same,outcome,[7],inactive
same,outcome,[8],inactive
same,outcome,[9],inactive
same,outcome,[10],inactive
same,outcome,[11],inactive
same,outcome,[12],inactive
same,outcome,[13],inactive
same,outcome,[14],inactive
same,outcome,[15],inactive
same,outcome,[16],inactive
same,outcome,[17],inactive
same,outcome,[18],inactive
OCc1ccc(Cl)cc1Cl,outcome,[1],inactive
same,outcome,[2],inactive
same,outcome,[3],inactive
same,outcome,[4],inactive
same,outcome,[5],inactive
same,outcome,[6],inactive
same,outcome,[7],inactive
same,outcome,[8],inactive
same,outcome,[9],inactive
same,outcome,[10],inactive
same,outcome,[11],inactive
same,outcome,[12],inactive
same,outcome,[13],inactive
same,outcome,[14],inactive
same,outcome,[15],inactive
same,outcome,[16],inactive
same,outcome,[17],inactive
same,outcome,[18],inactive
COCCc1ccc(OCC(O)CNC(C)C)cc1 (stereo not drawn),outcome,[1],inactive
same,outcome,[2],inactive
same,outcome,[3],inactive
same,outcome,[4],inactive
same,outcome,[5],inactive
same,outcome,[6],inactive
same,outcome,[7],inactive
same,outcome,[8],inactive
same,outcome,[9],inactive
same,outcome,[10],inactive
same,outcome,[11],inactive
same,outcome,[12],inactive
same,outcome,[13],inactive
same,outcome,[14],inactive
same,outcome,[16],inactive
same,outcome,[17],inactive
same,outcome,[18],inactive
OCC#CCO,outcome,[1],inactive
same,outcome,[2],inactive
same,outcome,[3],inactive
same,outcome,[4],inactive
same,outcome,[5],inactive
same,outcome,[6],inactive
same,outcome,[7],inactive
same,outcome,[8],inactive
same,outcome,[9],inactive
same,outcome,[10],inactive
same,outcome,[11],inactive
same,outcome,[12],inactive
same,outcome,[14],inactive
same,outcome,[15],inactive
same,outcome,[16],inactive
same,outcome,[17],inactive
same,outcome,[18],inactive
